Results published in PubChem BioAssay (EPA / NIEHS).
Values joined by “and” are separate entries in the source; they are usually repeats but may differ in a detail not shown here. Equal entries are not always repeated. Active and inactive are the calls of the source. Rule for the calls: active = hit-call score of the fitted dose curve at least 0.9, where 1 is the maximum; inactive = score below 0.9.

What follows are compounds tested on Actin alpha 1 (ACTA1), ACTA1 (gene 58) (assay: BSK_MyoF_ACTA1: BioMAP Diversity Plus: MyoF Assay for Actin alpha 1 (ACTA1) Biomarker Activity (AID 2284244)). Details: primary human lung fibroblasts.
Procedure: BSK_MyoF is a cell-based, multiplexed-readout assay that uses lung fibroblasts, […], with measurements taken at 24 hours after chemical dosing in a microplate: 96-well plate.BSK_MyoF_ACTA1 is an assay component measured in the BSK_MyoF assay. It measures a-SMA antibody related to regulation of gene expression using ELISA technology.Data from the assay component BSK_MyoF_ACTA1 was analyzed at the endpoint, BSK_MyoF_ACTA1, in the positive analysis fitting direction relative to DMSO as the negative control and baseline of activity. Using a type of binding reporter, gain or loss-of-signal activity can be used to understand protein changes. To generalize the intended target to other relatable targets, this assay endpoint is annotated to the 'cell adhesion molecules' intended target family, where the subfamily is 'actin'.
The levels of cell surface (or secreted, indicated by the prefix "s") biomarker endpoints were measured by ELISA. Overt cytotoxicity to cells in confluent adherent cultures (all systems other than the BT system) was assessed by measuring total protein levels using sulforhodamine B (SRB) staining in parallel cultures at the time of biomarker measurements, indicated as SRB endpoints. For proliferation assays for adherent cell types, individual cell types are cultured at sub-confluence and relative cell numbers quantified by SRB staining at time points optimized for each system (48 h: 3C and CASM3C systems; 72 h: BT and HDF3CGF systems; 96 h: SAg system). SRB was performed by staining cells with 0.1% SRB after fixation with 10% TCA and reading wells at 560 nm.Viability and proliferation of PBMC (T cells) was quantified by Alamar Blue reduction for the SAg and BT systems. For PBMC viability (referred to as PBMC Cytotoxicity within the assay endpoint names), cells were plated (75,000/well in a 96-well plate) and then chemical samples added for 1 h before addition of activators, SEB and TSST-1 (20 ng/mL final concentration each). Cells were incubated for 90 h. Then, Alamar Blue (20 uL/well) (Invitrogen, Cat DAL1100) was added for 6 h, and the plates were read with a fluorescence microplate reader at 546/580 nm (excitation/emission). For PBMC proliferation, cells were plated and activated as above but incubated for only 16 h prior to addition of Alamar Blue. Plates were read after 6 h.

Question: Which outcome does the source give for C=CC(=O)NCOCCCC here?
Answer: The outcome was “inactive”.

Question: For CC=C(C)C(C)=O, which outcome is on record?
Answer: The outcome was “inactive”.

Question: With CC(C)CCCCCOC(=O)CS as the compound, how does the outcome read?
Answer: The outcome was “inactive”.

Question: With CCOC(=O)/C=C\C(=O)OCC as the compound, how does the outcome read?
Answer: Its outcome is “inactive”.

Question: Which outcome does the source give for CCc1cccc(C)c1N(C(=O)CS(=O)(=O)O)C(C)COC (stereo not given) here?
Answer: Its outcome is “inactive”.

Question: C=CC(=O)OCCCCCCOC(=O)C=C was tested. Which AC50 did it give?
Answer: Its AC50 is 20 µM (active).

Question: For O=C(Oc1ccccc1)c1ccccc1C(=O)Oc1ccccc1, which AC50 is on record?
Answer: Its AC50 is 30.2 µM (active).

Question: CC=C(C)C=CC=C(C)C was tested. Which outcome did it give?
Answer: The outcome was “inactive”.

Question: CCNc1nc(NC(C)(C)C)nc(OC)n1 was tested. Which outcome did it give?
Answer: Its outcome is “inactive”.

Question: Which outcome does the source give for C=CC(=O)NC(C)(C)C here?
Answer: The outcome was “inactive”.

Question: With CCCCC1C(=O)N(c2ccccc2)N(c2ccccc2)C1=O as the compound, how does the outcome read?
Answer: Its outcome is “inactive”.

Question: Which outcome does the source give for Oc1ccc(/C=C/c2cc(O)cc(O)c2)cc1 here?
Answer: The outcome was “inactive”.

Question: How did the outcome turn out when c1ccc2c(c1)[nH]c1ccccc12 was run?
Answer: Its outcome is “inactive”.

Question: CCOC(=O)C1=NOC(c2ccccc2)(c2ccccc2)C1 was tested. Which outcome did it give?
Answer: The outcome was “inactive”.

Question: With CC1=CC=C(C(C)C)CC1 as the compound, how does the outcome read?
Answer: Its outcome is “inactive”.

Question: With CC(C)[N+](C)(CCOC(=O)C1c2ccccc2Oc2ccccc21)C(C)C as the compound, how does the outcome read?
Answer: The outcome was “inactive”.

Question: CC1(C)CC(O)CC(C)(C)N1[O] was tested. Which outcome did it give?
Answer: The outcome was “inactive”.

Question: O=C(O)C(F)(F)C(F)(F)C(F)(F)C(F)(F)C(=O)O was tested. Which outcome did it give?
Answer: Its outcome is “inactive”.

Question: How did the outcome turn out when COC(OC)(C(=O)c1ccccc1)c1ccccc1 was run?
Answer: Its outcome is “inactive”.

Question: CCCCCCCCCCCC(C)=O was tested. Which outcome did it give?
Answer: Its outcome is “inactive”.

Question: c1ccc2sc(SSN3CCOCC3)nc2c1 was tested. Which AC50 did it give?
Answer: Its AC50 is 25.4 µM (active).

Question: Which outcome does the source give for O=C1CCCCCCCCCCCN1 here?
Answer: The outcome was “inactive”.

Question: How did the outcome turn out when C=C(C)C(=O)OCCCCCCCCCCCC was run?
Answer: The outcome was “inactive”.

Question: How did the outcome turn out when CC(C)c1cccc(C(C)C)c1N was run?
Answer: Its outcome is “inactive”.

Question: How did the outcome turn out when CCCCCC1=CCCC1=O was run?
Answer: The outcome was “inactive”.

Question: How did the AC50 turn out when COc1ccc(C(=O)/C(Br)=C\C(=O)O)cc1 was run?
Answer: The AC50 was 28 µM (active) and 30.3 µM (active).

Question: Which outcome does the source give for CCCCCCCCC(CO)CCCCCC (stereo not given) here?
Answer: Its outcome is “inactive”.

Question: CC(c1cc(C(C)(C)C)cc(C(C)(C)C)c1O)c1cc(C(C)(C)C)cc(C(C)(C)C)c1O was tested. Which outcome did it give?
Answer: Its outcome is “inactive”.

Question: How did the AC50 turn out when C[N+](C)(C)CCCNS(=O)(=O)C(F)(F)C(F)(F)C(F)(F)C(F)(F)C(F)(F)C(F)(F)C(F)(F)C(F)(F)F was run?
Answer: Its AC50 is 33.6 µM (active) and 31.3 µM (active).

Question: How did the outcome turn out when Clc1cc(Cl)c(Cl)c(Cl)c1Cl was run?
Answer: Its outcome is “inactive”.

Question: Cc1c(O)cccc1O was tested. Which outcome did it give?
Answer: Its outcome is “inactive”.

Question: With CC(Cl)COP(=O)(OCC(C)Cl)OCC(C)Cl (stereo not given) as the compound, how does the outcome read?
Answer: Its outcome is “inactive”.

Question: For C=CC(=O)OCCCCCCCC(C)C, which outcome is on record?
Answer: The outcome was “inactive”.

Question: For C=CCCCCCCCCC=O, which outcome is on record?
Answer: Its outcome is “inactive”.

Question: For C=CC(=O)OCC(C)OCC(C)OCC(C)OC(=O)C=C (stereo not given), which AC50 is on record?
Answer: Its AC50 is 30.8 µM (active).

Question: With CCOC(=O)C1=NN(c2ccc(Cl)cc2Cl)C(C)(C(=O)OCC)C1 (stereo not given) as the compound, how does the outcome read?
Answer: The outcome was “inactive”.

Question: Which AC50 does the source give for Oc1c(Cl)cc(Cl)c(Cl)c1Cl here?
Answer: The AC50 was 29.7 µM (active).

Question: For CC/C=C\CCOC(=O)c1ccccc1O, which AC50 is on record?
Answer: Its AC50 is 30.7 µM (active).

Question: For Nc1cccc(N)n1, which outcome is on record?
Answer: The outcome was “inactive”.

Question: With O=C(Cl)c1c(Cl)c(Cl)c(C(=O)Cl)c(Cl)c1Cl as the compound, how does the outcome read?
Answer: The outcome was “inactive”.
